Results: paper PMC6792352, “Limited Chemical Structural Diversity Found to Modulate Thyroid Hormone Receptor in the Tox21 Chemical Library” (Environmental Health Perspectives, 2019)
Counter-ions that a name gives are not always drawn.

tested on: thyroid hormone receptor (endogenous TRα and TRβ); design: species or system GH3-TRE-Luc (rat pituitary); GH3-TRE-Luc luciferase reporter, antagonist mode against 1 nM T3, loss of signal, qHTS; conditions: antagonist mode, 1 nM T3, no GH3 cytotoxicity hit, read-out: Average AC50 (uM) GH3-TRE-Antag

Point of comparison: `CCOP(=S)(OCC)SCSC(C)(C)C` [Terbufos], AC50 85 µM. Against it:
- C[C@]12CC[C@H]3[C@@H](CCC4=CC(=O)CC[C@@]43C)[C@@H]1CC[C@@H]2OC(=O)CCc1ccccc1 [Testosterone 17-phenylpropionate] — 2.8-fold lower, 30 µM
- O=C(Nc1ccccc1)Nc1cnns1 [Thidiazuron] — within 1.5-fold, 76.7 µM
- CC(C)CC(N(C)C)C1(c2ccc(Cl)cc2)CCC1 (stereo not drawn) [Sibutramine hydrochloride] — 2.9-fold lower, 29.8 µM
- CNP(=O)(OC)Oc1ccc(C(C)(C)C)cc1Cl (stereo not drawn) [Crufomate] — 1.6-fold lower, 52.9 µM
- CN1C[C@H](C(=O)N[C@]2(C)O[C@@]3(O)[C@@H]4CCCN4C(=O)[C@H](Cc4ccccc4)N3C2=O)C=C2c3cccc4[nH]cc(c34)C[C@H]21 [Ergotamine D-tartrate] — 2.3-fold lower, 36.2 µM
- CCC1COC(Cn2cncn2)(c2ccc(Cl)cc2Cl)O1 (stereo not drawn) [Etaconazole] — 2.3-fold lower, 36.8 µM
- CC(C)=CCN1CC[C@]2(C)c3cc(O)ccc3C[C@H]1[C@H]2C [(+)-Pentazocine succinate] — 2.3-fold lower, 37.2 µM
- COP(=O)(OC)O/C(=C\Cl)c1cc(Cl)c(Cl)cc1Cl [Z-Tetrachlorvinphos] — 2.3-fold lower, 37.7 µM
- OCC(c1ccc(Cl)cc1)c1ccc(Cl)cc1 [2,2-Bis(4-chlorophenyl)ethanol] — 1.8-fold lower, 46.2 µM
- Nc1ccc(N=Nc2ccc(-c3ccc(N=Nc4c(S(=O)(=O)O)cc5cc(S(=O)(=O)O)c(N=Nc6ccccc6)c(O)c5c4N)cc3)cc2)c(N)c1 [C.I. Direct Black 38] — 6.1-fold lower, 14 µM
- COP(=S)(OC)Oc1ccc(S(=O)(=O)N(C)C)cc1 [Famphur] — not separable, > 50 µM
- COP(=S)(OC)SCN1C(=O)c2ccccc2C1=O [Phosmet] — not separable, > 50 µM
- Cn1c(-c2ccccc2)cc(-c2ccccc2)[n+]1C [Difenzoquat metilsulfate] — within 1.5-fold, 68.7 µM
- Nc1ccc2c(c1)Cc1ccccc1-2 [2-Aminofluorene] — 1.6-fold lower, 52 µM
- CCOP(=S)(OCC)SCSP(=S)(OCC)OCC [Ethion] — within 1.5-fold, 71.9 µM
- CN(C)c1ccc(N=Nc2ccccc2)cc1 [4-(Dimethylamino)azobenzene] — within 1.5-fold, 80.1 µM
- c1ccc2c(c1)sc1ccccc12 [Dibenzothiophene] — 2.5-fold lower, 33.4 µM
- COP(=O)(OC)OC(=CCl)c1cc(Cl)c(Cl)cc1Cl [Tetrachlorovinphos] — 3.1-fold lower, 27.1 µM
- O=[N+]([O-])c1cccc2cccc([N+](=O)[O-])c12 [1,8-Dinitronaphthalene] — 1.7-fold lower, 49.5 µM
- CCOP(=S)(OCC)SC(CCl)N1C(=O)c2ccccc2C1=O (stereo not drawn) [Dialifor] — higher, > 90 µM
- Clc1nc(Cl)nc(Cl)n1 [2,4,6-Trichloro-s-triazine] — higher, > 90 µM
- N#CSCc1ccccc1 [Benzyl thiocyanate] — 1.5-fold lower, 56.4 µM
- CCCCC(CC)COP(=O)(Oc1ccccc1)Oc1ccccc1 (stereo not drawn) [2-Ethylhexyl diphenyl phosphate] — 1.8-fold lower, 48.3 µM
- C[C@@H]1[C@H]2Cc3ccc(O)cc3[C@]1(C)CCN2C [(-)-Metazocine fumarate (1:1)] — 1.7-fold lower, 50.6 µM
- O=P(Oc1ccccc1)(Oc1ccccc1)Oc1ccccc1 [Triphenyl phosphate] — higher, > 90 µM
- C[C@]12CCC(=O)C=C1CC[C@@H]1[C@@H]2CC[C@@]2(C)[C@H]1CC[C@]2(C)O [17-Methyltestosterone] — 1.8-fold lower, 46 µM
- CCC(N)Cc1c[nH]c2ccccc12 (stereo not drawn) [Etryptamine acetate] — 1.9-fold lower, 43.6 µM
- C[C@]12C=CC(=O)C=C1CC[C@@H]1[C@@H]2CC[C@@]2(C)[C@H]1CC[C@]2(C)O [Methandrostenolone] — 2.5-fold lower, 34.4 µM
- C[C@]12CCC(=O)C[C@@H]1CC[C@@H]1[C@@H]2CC[C@]2(C)[C@@H](O)CC[C@@H]12 [5alpha-Dihydrotestosterone] — 3.1-fold lower, 27.8 µM
